The values that follow come from PubChem BioAssay.

Calls of active or inactive are those of the source.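 How the source made its calls, unless noted: active means inhibition of the reporter signal at or above 50%; inactive means inhibition below 50%.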

Test [1] can be described thus: inhibitors of TNFa-induced NFkB p65 translocation, primary screen, imaging, HUVEC, MLSMR starter and 10KST1 sets (AID 438;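 active means inhibition above 20% together with a positive visual image hit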;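 further: compound added about 3h40 before a 20 min TNFalpha stimulation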;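 on inhibition: signal is the nuclear over cytoplasmic p65 intensity ratio per well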). The note with it: HUVEC TNFa-induced p65 nuclear translocation; cell count: measured here: nuclei count (cytotoxicity indicator), at 2.08 µM; inhibition: at 2 µM, stronger effect = higher value, 0% TNFa-plus-vehicle, 100% no-TNFa wells.
The nature of test [2]: reduction of polyQ htt aggregates in cells – imaging, exon1htt(103Q)mCFP cells, high-content imaging, primary screen (AID 483;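 active means visual image review flags a hit and inhibition of aggregation exceeds 20%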;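 further: compound exposure lasted 3 days before fixation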;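 on nuclei count: percent of the per-plate median nuclei count of sample wells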). The settings on record: exon1htt(103Q)mCFP cell line, aggregate imaging, at 2 µM; inhibition of aggregation: stronger effect = higher value; nuclei count: measured here: cell count, toxicity.
A short description of test [3]: endothelial E-selectin expression blockers – imaging, HUVEC, immunofluorescence, MLSMR starter and 10KST1 sets, primary screen (AID 487;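 active means visually confirmed hit in the image check and inhibition above 20%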;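 on inhibition: signal is fraction of cell area covered by stained E-selectin grains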;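 on nuclei count: 100% = median nuclei count of all wells on the same plate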). The note with it: HUVEC TNFalpha-induced E-selectin immunofluorescence imaging, at 2 µM; inhibition: stronger effect = higher value; nuclei count: measured here: cell number, toxicity.
Test [4] concerns the target Voltage-gated potassium channel subunit beta-2 (Rattus norvegicus) (UniProt P62483). Description: inhibitors of rat Kvbeta2 reductase activity – biochemical, NADPH fluorescence, primary screen (AID 622;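 active means fluorescence slope higher than the sample average by over 3 SD, cut at about -0.22 in these data, passing the limit was not always enough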;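 further: slope of raw intensity against log time taken from 70 to 1610 s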). The note with it: recombinant KvBeta, 4-cyanobenzaldehyde reduction, at 10 µM, stronger effect = higher value.
The target is the same in test [5]. Description: enhancers of rat Kvbeta2 NADPH turnover – biochemical, NADPH fluorescence, primary screen (AID 623;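 active means NADPH fluorescence slope more negative than the mean of all samples by about 3 SD, 99.7% confidence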;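 further: fluorescence intensity change per second fitted from 20 to 320 s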). The note with it: Recombinant KvBeta, NADPH fluorescence decrease slope, 10 min; at 10 µM; stronger effect = lower value.
In test [6] the target is Alpha-2C adrenergic receptor (Homo sapiens) (UniProt P18825). Description: compounds altering alpha2C-coupled GIRK flux – cell-based, HEK293 alpha2C/GIRK1/2, thallium flux, primary screen (AID 624;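 active means fluorescence slope after compound addition differing from the mean of all screened samples at 99.7% confidence, in either direction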;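 further: slope of fluorescence ratio to pre-addition baseline per second over 15 to 24 s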). The settings on record: thallium flux BTC fluorescence, at 10 µM, actives lie on both sides.
A short description of test [7]: blockers of RIG-like receptor reporter activation – cell-based, Sendai virus stimulus, luciferase, 10K MLSCN set, TLR/RLR signaling modifier project, primary screen (AID 602276;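 active means inhibition at or above 50% at 10 µM; inactive means inhibition below 50%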;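 further: firefly luciferase from ISG56 promoter only with Renilla not read in this screen; 0% = Sendai virus plus DMSO and 100% = medium plus DMSO without virus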). The settings on record: HEK293 RL24 IRF3 luciferase reporter, at 10 µM, stronger effect = higher value.
The nature of test [8]: TLR3 IRF3 reporter activation blockers – cell-based, poly I:C stimulus, luciferase, 10K MLSCN set, primary screen (AID 602277). The settings on record: HEK293-TLR3 RL24 IRF3 luciferase reporter, at 10 µM, stronger effect = higher value.

Chain of Voltage-gated potassium channel subunit beta-2 (Rattus norvegicus) (P62483 whole entry, looked up): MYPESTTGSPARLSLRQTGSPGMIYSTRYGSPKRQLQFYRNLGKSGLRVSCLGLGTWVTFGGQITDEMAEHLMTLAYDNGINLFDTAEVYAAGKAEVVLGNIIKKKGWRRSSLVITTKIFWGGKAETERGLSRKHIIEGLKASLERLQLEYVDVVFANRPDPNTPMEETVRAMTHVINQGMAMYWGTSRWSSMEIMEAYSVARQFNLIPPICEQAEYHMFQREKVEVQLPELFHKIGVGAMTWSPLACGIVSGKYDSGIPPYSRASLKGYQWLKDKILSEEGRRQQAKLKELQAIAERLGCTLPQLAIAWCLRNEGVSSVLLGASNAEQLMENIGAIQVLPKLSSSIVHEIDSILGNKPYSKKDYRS
Chain of Alpha-2C adrenergic receptor (Homo sapiens) (P18825 whole entry, looked up): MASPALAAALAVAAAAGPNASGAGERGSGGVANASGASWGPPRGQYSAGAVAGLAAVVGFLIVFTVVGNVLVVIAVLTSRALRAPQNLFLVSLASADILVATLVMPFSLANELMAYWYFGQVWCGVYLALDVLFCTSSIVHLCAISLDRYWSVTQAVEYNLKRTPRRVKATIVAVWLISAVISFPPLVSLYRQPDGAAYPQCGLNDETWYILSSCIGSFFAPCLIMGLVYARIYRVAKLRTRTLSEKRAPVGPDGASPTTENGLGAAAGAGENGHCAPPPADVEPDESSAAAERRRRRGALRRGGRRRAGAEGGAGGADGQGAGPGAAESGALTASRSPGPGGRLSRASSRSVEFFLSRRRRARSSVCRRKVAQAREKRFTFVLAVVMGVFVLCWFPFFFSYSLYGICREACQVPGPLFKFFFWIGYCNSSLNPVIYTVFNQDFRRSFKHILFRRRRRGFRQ

Consider `Cc1csc(NC(=O)C(Cc2ccccc2)n2cccc2)n1` (centres undefined), for which the cell count in test [1] worked out at 497. Also, the inhibition in test [1] was -3.7% (inactive); in test [3] it was -38.3% (inactive); in test [7] it was 1.35% (inactive); in test [8] it was -7.22% (inactive). Moreover, the inhibition of aggregation in test [2] is 27% (inactive). Also, the nuclei count was found to be 56.5% in test [2] and 117% in test [3]. Also, the fluorescence slope in test [4] is -0.538 (inactive). Moreover, the NADPH fluorescence slope in test [5] is -5.3e-06 (inactive). For the same compound, the slope in test [6] was 0.0101 (active).

Turning to `CCOC(=O)N1CCC(NC(=O)CSCc2nc(-c3cccc(OC)c3)oc2C)CC1`, the cell count in test [1] is 292. Moreover, the inhibition was 4.4% (inactive) in test [1], -30.2% (inactive) in test [3], 9% (inactive) in test [7] and -6.15% (inactive) in test [8]. Moreover, the inhibition of aggregation in test [2] was -9% (inactive). The nuclei count came to 94.6% in test [2] and 124% in test [3]. Further, the fluorescence slope in test [4] is -0.498 (inactive). The NADPH fluorescence slope in test [5] is -5.4e-05 (inactive). In test [6], the slope is 0.00445 (inactive).

For the compound `CC1CCC2C(C1)c1sc(=O)[nH]c1SC2(C)C` (centres undefined), the cell count in test [1] came out at 815. Also, the inhibition in test [1] is -7.3% (inactive); in test [3], -18.7% (inactive); in test [7], -1.58% (inactive); in test [8], 10.1% (inactive). The inhibition of aggregation in test [2] was 16.6% (inactive). Further, the nuclei count in test [2] turned out to be 98.3%; in test [3], 116%. Besides, the fluorescence slope in test [4] was -0.365 (inactive). For the same compound, in test [5], the NADPH fluorescence slope is 2e-05 (inactive). The slope in test [6] was 0.00605 (inactive).

As for `CC(C)(O)C1=NOC(c2ccccc2)C1` (centres undefined), the cell count in test [1] came to 647. The inhibition in test [1] is -6.5% (inactive); in test [3], -43.3% (inactive); in test [7] it was 6.77% (inactive); in test [8], 22.8% (inactive). In test [2], the inhibition of aggregation is -4.9% (inactive). Also, the nuclei count in test [2] came out at 98.5%; in test [3], 99.1%. In addition, the fluorescence slope in test [4] is -0.411 (inactive). The NADPH fluorescence slope in test [5] was 1.7e-07 (inactive). Further, the slope in test [6] is 0.00603 (inactive).

For the compound `Cc1nnc2c3ccccc3c(-c3ccccc3)nn12`, in test [1], the cell count was 481. The inhibition was -4.4% (inactive) in test [1], -3.3% (inactive) in test [3], 68% (active) in test [7] and 61.1% (active) in test [8]. The inhibition of aggregation in test [2] was -5.8% (inactive). The figures for the nuclei count in test [2] and in test [3] were 92.4% and 108%, respectively. Moreover, in test [4], the fluorescence slope was -0.301 (inactive). The NADPH fluorescence slope in test [5] is -4.7e-05 (inactive). Further, the slope in test [6] is 0.00584 (inactive).

Turning to `CCOC(=O)C1CCCn2c1nc1sc3c(c1c2=O)CCCC3` (centres undefined), in test [1], the cell count was 457. Moreover, the inhibition in test [1] is 3.7% (inactive); in test [3] it was -114% (inactive); in test [7], -24.3% (inactive); in test [8], -20.3% (inactive). In addition, the inhibition of aggregation in test [2] is -6% (inactive). Further, the nuclei count in test [2] was 110%; in test [3] it was 115%. Also, in test [4], the fluorescence slope was -0.435 (inactive). For the same compound, in test [5], the NADPH fluorescence slope was 9.6e-06 (inactive). For the same compound, in test [6], the slope was 0.00445 (inactive).

Turning to `COCCCNC(=O)C1CCN(C(=O)Nc2ccc(Cl)cc2)CC1`, in test [1], the cell count was determined as 577. The inhibition in test [1] was 5% (inactive); in test [3] it was 33.6% (inactive); in test [7], 11.2% (inactive); in test [8] it was 34.3% (inactive). Also, in test [2], the inhibition of aggregation was 18.9% (inactive). For the same compound, the values for the nuclei count in test [2] and in test [3] were 96.2% and 82.1%, respectively. In test [4], the fluorescence slope was -0.457 (inactive). In addition, in test [5], the NADPH fluorescence slope is 1.1e-05 (inactive). In addition, the slope in test [6] is 0.00588 (inactive).

As to `CC1=C(C(N)=O)C(c2ccccn2)n2nc(SCc3ccccc3)nc2N1` (centres undefined), the cell count in test [1] came out at 624. In addition, the inhibition in test [1] was 3.8% (inactive); in test [3], 43.5% (inactive); in test [7], -8.46% (inactive); in test [8], 0.00265% (inactive). The inhibition of aggregation in test [2] is 3.9% (inactive). The nuclei count is 93% in test [2] and 86.4% in test [3]. Moreover, the fluorescence slope in test [4] is -0.316 (inactive). The NADPH fluorescence slope in test [5] was -8.8e-05 (inactive). Also, the slope in test [6] is 0.0057 (inactive).

Regarding `CCCc1cc(=O)[nH]c(Nc2ccc(OC)c(Cl)c2)n1`, the cell count in test [1] turned out to be 238. Further, the inhibition in test [1] is -0.8% (inactive); in test [3], 25.7% (inactive); in test [7], -1.81% (inactive); in test [8], 46.2% (inactive). Further, the inhibition of aggregation in test [2] was 17.6% (inactive). Also, the nuclei count was 88.1% in test [2] and 70.9% in test [3]. Besides, in test [4], the fluorescence slope was -0.478 (inactive). Moreover, the NADPH fluorescence slope in test [5] was -8.5e-06 (inactive). For the same compound, the slope in test [6] was 0.00603 (inactive).

As to `C/C=C(\C)c1nnc(NC(=O)OCC)s1`, the cell count in test [1] turned out to be 743. In addition, the inhibition is -5% (inactive) in test [1], -52% (inactive) in test [3], -36.1% (inactive) in test [7] and -51.1% (inactive) in test [8]. Moreover, the inhibition of aggregation in test [2] is -16% (inactive). Moreover, the nuclei count in test [2] is 115%; in test [3] it was 110%. Moreover, the fluorescence slope in test [4] is -0.342 (inactive). Further, the NADPH fluorescence slope in test [5] was -5.8e-05 (inactive). In test [6], the slope was 0.00534 (inactive).

For `Cc1ccc(SC(C)c2nc(-c3ccccc3)no2)cc1` (centres undefined), in test [1], the cell count worked out at 283. The inhibition was -7.5% (inactive) in test [1], 51.9% (active) in test [3], -11.7% (inactive) in test [7] and -42.5% (inactive) in test [8]. The inhibition of aggregation in test [2] is 8.1% (inactive). Also, the nuclei count in test [2] came to 105%; in test [3], 42.1%. In addition, the fluorescence slope in test [4] is -0.416 (inactive). The NADPH fluorescence slope in test [5] was -4.5e-05 (inactive). The slope in test [6] was 0.00449 (inactive).

Consider `Cc1noc(C)c1CSc1nnc2n(-c3ccccc3)c(=O)c3ccccc3n12`, for which the cell count in test [1] came out at 342. Further, the inhibition in test [1] is -4% (inactive); in test [3], -27.6% (inactive); in test [7], 7.36% (inactive); in test [8], 20.9% (inactive). The inhibition of aggregation in test [2] is 12.7% (inactive). Moreover, the nuclei count was 85.8% in test [2] and 89.5% in test [3]. In test [4], the fluorescence slope is -0.411 (inactive). Also, the NADPH fluorescence slope in test [5] was -1e-05 (inactive). Also, the slope in test [6] is 0.00571 (inactive).

For `O=C(COc1ccccc1Cl)NCCCN1CCOCC1`, in test [1], the cell count was determined as 458. Besides, the inhibition was 5.4% (inactive) in test [1], -11.3% (inactive) in test [3], 10.2% (inactive) in test [7] and 18.2% (inactive) in test [8]. Further, the inhibition of aggregation in test [2] is 0% (inactive). Moreover, the figures for the nuclei count in test [2] and in test [3] were 117% and 126%, respectively. In test [4], the fluorescence slope is -0.509 (inactive). In addition, the NADPH fluorescence slope in test [5] was -5.8e-05 (inactive). Further, the slope in test [6] is 0.00528 (inactive).

Turning to `COCCNC(=O)CN(C)S(=O)(=O)c1ccc(Br)cc1`, the cell count in test [1] is 465. The inhibition in test [1] is 2.1% (inactive); in test [3] it was 24.8% (inactive); in test [7], 11.2% (inactive); in test [8], 12.3% (inactive). For the same compound, the inhibition of aggregation in test [2] is -10.4% (inactive). In addition, the nuclei count turned out to be 106% in test [2] and 110% in test [3]. In test [4], the fluorescence slope is -0.507 (inactive). Moreover, the NADPH fluorescence slope in test [5] is -3.7e-05 (inactive). In test [6], the slope was 0.00533 (inactive).
